About 83,000 compounds went through this panel and 20% of them were active in at least one assay; those are over-represented in the sample as a whole.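 48-hour exposure, single concentration, 96-well plates; percent growth endpoint where 0 means no net growth. Active: below 10.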 The source made the active and inactive calls.
These compounds were tested on SNB-19 CNS (assay: NCI-60 one-dose screen, 48 h (100 = growth as untreated, 0 = no growth, -100 = all killed)). Conditions: 10 µM unless noted.
Procedure: Growth inhibition of the SNB-19 human tumor cell line is measured as a screen for anti-cancer activity. Cells are grown in 96 well plates and exposed to the test compound for 48 hours. Compounds are tested at a single concentration, which is 10^-5 M for most compounds. The reported endpoint is percent growth (GI% or GIPRCNT), where numbers from 0 - 100% represent growth inhibition, and numbers from -100% - 0 represent cell death. For example, a value of 40 represents 60% growth inhibition. A value of 0 means no net growth occurred over the course of the experiment. A value of -40 indicates 40% of cells at the beginning of the experiment died by the end of the experiment. A value of -100 means all cells are dead at the end of the experiment.
NCI-60 Human Tumor Cell Lines Screen was performed using the standard one-dose NCI protocol, which is described in more detail at https://dtp.cancer.gov/discovery_development/nci-60/default.htm.
Compounds with GIPRCNT values below 10 were considered active. Activity score was based on GIPRCNT using the following formula: […]
Score is 0 for GIPRCNT values of 100 or above, 50 for GIPRCNT values of 0, and 100 for GIPRCNT values of -100.

Row | Structure (SMILES) | growth
1 | CC(C)(C)OC(=O)NCc1cccc(N=C=S)c1 | 77.1% (inactive)
2 | O=C(Nc1ccc(-n2cc(-c3ccncc3)c(-c3ccc(O)c(Cl)c3)n2)cc1)c1cc(C(F)(F)F)cc(C(F)(F)F)c1 | 66.2% (inactive)
3 | COc1cc2c(cc1OC)-c1c(oc3c4c(ccc3c1=O)OC(C)(C)C=C4)CO2 | 75.5% (inactive)
4 | O=[N+]([O-])c1ccc(NS(=O)(=O)c2cc(Cl)ccc2Cl)c2ccccc12 | 60.1% (inactive)
5 | CCN(CC)CCN1C(=O)c2c(c3c4ccccc4[nH]c3c3[nH]c4ccccc4c23)C1=O | 80.3% (inactive)
6 | NS(=O)(=O)c1ccc(CCN2C(=O)/C(=C\c3ccc(Cl)cc3)C=C2c2ccc(Oc3ccccc3)cc2)cc1 | 80.3% (inactive)
7 | O=C(NCCNc1nccc(-c2c(-c3cccc(O)c3)nc3sccn23)n1)c1ccccc1 | 91.1% (inactive)
8 | CCOc1ccc(NC(=O)Nc2cc(C(C)C)ccc2C)cc1 | 79.5% (inactive)
9 | Cc1ccc(-c2cn3cc([N+](=O)[O-])ccc3n2)cc1 | 92.1% (inactive)
10 | NN=C(c1ccc(Cl)cc1)c1ccc(Cl)cc1 | 98.9% (inactive)
11 | CCCOC(=O)c1ccc([N+](=O)[O-])o1 | 111% (inactive)
12 | Clc1ccc2c(NCCNc3nc(Cl)nc4ccccc34)ccnc2c1 | -49.9% (active)
13 | O=C1OC(c2ccc(-c3ccccc3)cc2)=C/C1=C/C=C/c1ccccc1 | 99.1% (inactive)
14 | O=C(NCCNc1nccc(-c2c(-c3cccc(O)c3)nc3sccn23)n1)Nc1cccc(C(F)(F)F)c1 | 89.5% (inactive)
15 | O=c1nc(N2CCOCC2)oc2c(-c3cccc4ccccc34)cccc12 | 91.8% (inactive)
16 | CCCCN(CCCC)c1ccc(C(=N)c2ccc(N(C)C)cc2)cc1 | 6.19% (active)
17 | O=C1C(Cl)=C(Nc2ccccc2)C(=O)C(Cl)=C1Nc1ccccc1 | 129% (inactive)
18 | Nc1ncnc2c1ncn2C1OC(COC(c2ccccc2)(c2ccccc2)c2ccccc2)C(O)C1O (stereo not given) | 96.5% (inactive)
19 | C=CC(C)(O)CCC1C(=C)CCC2C(C)(C)CCCC12C (stereo not given) | 111% (inactive)
20 | CCC1S/C(=N\N=C(/C)c2cc3ccccc3o2)N(c2ccccc2)C1=O (stereo not given) | 100% (inactive)

Row | Structure (SMILES) | growth
21 | Clc1ccc(OCc2nc(-c3ccccc3)n[nH]2)c(Cl)c1 | 99.3% (inactive)
22 | C=C1C(=O)O[C@H]2[C@H]1CC/C(COC(=O)CCCC(=O)OC/C1=C/CC[C@@]3(C)O[C@H]3[C@H]3OC(=O)C(=C)[C@@H]3CC1)=C\CC[C@@]1(C)O[C@@H]21 | 67.6% (inactive)
23 | Cc1cn(-c2cc(C(=O)Nc3cccc(-n4ccc5c(NC(=O)c6ccccc6)nccc54)c3)cc(C(F)(F)F)c2)cn1 | 28.9% (inactive)
24 | C=C1c2c(Cl)ccc(O)c2C(O)=C2C(=O)[C@]3(O)C(O)=C(C(N)=O)C(=O)[C@@H](N(C)C)[C@@H]3[C@@H](O)[C@H]12 | 20.9% (inactive)
25 | CN1C(=O)C2(SCC(C(=O)NCC(=O)OC(C)(C)C)N2C(=O)C2CCCCC2)c2ccccc21 (stereo not given) | 99.2% (inactive)
26 | O=C(NCCNc1nccc(-c2c(-c3cccc(O)c3)nc3sccn23)n1)c1ccc(N2CCOCC2)c(C(F)(F)F)c1 | 107% (inactive)
27 | COC(=O)/C=C/C(=O)c1cc(C)cc(C)c1O | 108% (inactive)
28 | Cc1cn([C@]2(CF)O[C@H](CO)C2C)c(=O)[nH]c1=O (stereo not given in full) | 118% (inactive)
29 | CCCCCCCCCCCC(=O)OCCNC(=O)C[n+]1ccccc1 | 102% (inactive)
30 | CC1(C)Cc2c(Br)c(Br)c(Br)c(OCC(O)CN3CCN(c4ccccn4)CC3)c2O1 (stereo not given) | 101% (inactive)
31 | CC(Cc1cccc(C(F)(F)F)c1)NCCOC(=O)c1ccccc1 (stereo not given) | 100% (inactive)
32 | COc1ccc2c(c1)/C(=C/c1c(-c3cc(OC)c(OC)c(OC)c3Br)nc3sccn13)C(=O)N2 | 106% (inactive)
33 | CCOC(=O)CSc1nnc(-c2cc3c([nH]c4ccccc43)c(-c3cccc(O)c3)n2)n1-c1ccc(C)cc1 | 97.3% (inactive)
34 | O=C(Cn1c2ccccc2c2ccncc21)N/N=C/c1cc(O)c(O)c(O)c1 | 93.9% (inactive)
35 | CCOc1ccc(NC2=C(Cl)C(=O)c3ccccc3C2=O)cc1 | 62% (inactive)
36 | COc1ccccc1N1CCN(CCCOc2ccc(OCCCN3CCN(c4ccccc4OC)CC3)c(C(=O)c3cc(OC)c(OC)c(OC)c3)c2)CC1 | 102% (inactive)
37 | COc1ccc(-c2nn(-c3cccc(Cl)c3)cc2-c2cc(-c3ccc(Br)cc3)[nH]c(=O)c2C#N)cc1 | 90.6% (inactive)
38 | CC(C)(C)OC(=O)N1CCN(CCn2cc(C(F)(F)F)c3c(Cl)ncnc32)CC1 | 37.3% (inactive)
39 | C=C1C(=O)O[C@H]2[C@H]1CC/C(COC(=O)c1ccc(C#N)cc1)=C\CC[C@@]1(C)O[C@@H]21 | 47.7% (inactive)
40 | CC(=O)c1ccc2c(c1)C1C=CCC1[C@H](c1cc3c(cc1Br)OCO3)N2 (stereo not given in full) | 44.6% (inactive)

Reference: PubChem BioAssay (NCI)
